About 83,000 compounds went through this panel and 20% of them were active in at least one assay; those are over-represented in the sample as a whole.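 Assay: single dose, 48 h. Readout: percent growth (0 = no net growth; negative = cell death). Active: <10.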 Values without a mark were called inactive. Activity calls are given as the source filed them.
Experiments:
Assay in all cases: NCI-60 one-dose screen, 48 h (100 = growth as untreated, 0 = no growth, -100 = all killed)
Settings in all cases: 10 µM unless noted
[1] = test system: HCT-15 colon
[2] = test system: HT29 colon
[3] = test system: SNB-75 CNS
[4] = test system: U251 CNS
[5] = test system: PC-3 prostate
[6] = test system: SK-MEL-5 melanoma
[7] = test system: UACC-62 melanoma
[8] = test system: LOX IMVI melanoma
[9] = test system: SK-MEL-28 melanoma
[10] = test system: SK-MEL-2 melanoma
[11] = test system: EKVX NSCLC
[12] = test system: SN12C renal
[13] = test system: UO-31 renal
[14] = test system: TK-10 renal
[15] = test system: ACHN renal
[16] = test system: CAKI-1 renal
[17] = test system: A498 renal
[18] = test system: CCRF-CEM leukemia
[19] = test system: MOLT-4 leukemia

SMILES | growth [1] | growth [2] | growth [3] | growth [4] | growth [5] | growth [6] | growth [7] | growth [8] | growth [9] | growth [10] | growth [11] | growth [12] | growth [13] | growth [14] | growth [15] | growth [16] | growth [17] | growth [18] | growth [19]
Cc1ccc2nc(-c3ccc(C(=O)N/N=C/c4ccc([N+](=O)[O-])cc4)cc3)[nH]c2c1 | 102% | 102% | 97.1% | 107% | 98.2% | 98.5% | 97.4% | 98.8% | 112% | 116% | 108% | 106% | 86.4% | 127% | 104% | 97.4% | 82.8% | 95.3% | 93.4%
c1ccc(-c2ccc3c(c2)C2(CCNCC2)CN3)cc1 | 99.6% | 96.5% | 73.8% | 102% | 86.9% | 99.1% | 84.6% | 89.9% | 110% | 93.4% | 75.9% | 98.7% | 66.1% | 125% | 93% | 93% | 104% | 112% | 85.7%
C=C1CC[C@@H]2C(C)(C)[C@H](O)CC[C@@]2(C)[C@@H]1COc1ccc2ccc(=O)oc2c1 | 56.2% | 84.1% | 98.5% | 83.1% | 25.2% | 19.1% | 24.5% | 36.5% | 73.6% | 63.8% | 57.8% | 67.3% | -3.4% (active) | 96.3% | 49% | 39.6% | 64.5% | 26.2% | 
CCN(CC)CCOc1ccc(/C(=C(\C)Cc2ccc(OC)cc2)c2ccc(OC(=O)NCc3ccccc3)cc2)cc1 | 15.1% | -34.8% (active) | 59.4% | 32.4% | 46.2% | 26.5% | 34.3% | 37.2% | 38% | 69.1% | 73% | 74.7% | 46.3% | 71.4% | 81.4% | 69.3% | 84.8% | 23.1% | 1.91% (active)
COC(=O)c1ccc2c(c1)c1c(C)c3cnccc3c(C)c1n2C | -8.77% (active) | -10.9% (active) | 8.05% (active) | -16.5% (active) | 5.43% (active) | -91.3% (active) | -82.3% (active) | -55% (active) | -54.5% (active) | -56.2% (active) | -7.49% (active) | -3.93% (active) | -45.7% (active) | -15.5% (active) |  | -10.2% (active) | -84.3% (active) | 6.83% (active) | 2.75% (active)
CS(=O)/C(C#N)=C\C=C\c1cccc(Cl)c1 (centres undefined) | -6.41% (active) | 8.51% (active) | 22.5% | 17.3% |  | 32.3% | 0.315% (active) | -53.2% (active) | 24.8% | 31.9% | 38.9% | 19.9% | 21.4% | 35% | 3.18% (active) | 20.5% | 12.1% | 2.45% (active) | 7.07% (active)
CC(C)n1c2ccc(Br)cc2c2c3c(c4c5ccccc5ccc4c21)C(=O)NC3=O | 83.7% | 70.3% | 103% | 98% | 89.8% | 90.7% | 101% | 106% | 96.5% | 111% | 86.1% | 85.9% | 59.2% | 91.8% | 68.4% | 82.5% | 71.8% | 90.1% | 75.1%
COc1cc2c(cc1OCCCN1CCN(C(=S)SCCC(C#N)(c3ccccc3)c3ccccc3)CC1)N=C[C@@H]1CCCN1C2=O | -89.5% (active) | -89.3% (active) | -91.5% (active) | -95.7% (active) | -34.9% (active) | -100% (active) | -72% (active) | -100% (active) | -82.6% (active) | -80% (active) | -95.6% (active) | -43.9% (active) | 4.62% (active) | -59.7% (active) | -46.1% (active) | -44.1% (active) | -100% (active) | -35% (active) | -8.92% (active)

— PubChem BioAssay (NCI)
